PfHsp90 yeast 2: growth inhibition of yeast expressing Plasmodium Hsp90; AID 504621; S. cerevisiae expressing PfHsp90, BacTiter-Glo ATP, 48 h; yeast lacking PDR1 and PDR3 efflux regulators; 0.32% of 310,000 active; inhibition, % at 9.4 µM;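 active means every replicate shows inhibition above about 80%, whatever the replicate mean, limit read from the data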;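 further: 0% = DMSO neutral controls and 100% = 20 µM radicicol positive controls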
Mot1-301 SUMO: inhibitors of SUMOylation pathway: yeast Mot1-301 growth rescue; 1% of 320,000 active; S. cerevisiae Mot1-301 growth rescue, ATP luminescence, 38.5C; percent above DMSO median, 100 means doubled; growth rescue, % at 18.8 µM;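 active means every valid replicate shows activation above 250% relative to neutral control wells; inactive means the rest, any valid replicate at or below 250%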;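 further: OY570 slx delta 5 strain wells were the positive control but not used for scaling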
tim23-1 inh: inhibits growth of tim23-1 mutant yeast; S. cerevisiae tim23-1 growth, BacTiter-Glo luminescence, 24 h; inhibition, % at 20 µM; 1.3% of 330,000 active; AID 463212;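 active means growth inhibition of the mutant yeast at or above 50%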;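 further: temperature-sensitive mutant grown at 25 °C; plate controls were DMSO-treated mutant yeast for no effect and medium wells lacking yeast for full effect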
TIM10 inh: inhibits growth of TIM10 yeast strain; S. cerevisiae TIM10 strain growth, BacTiter-Glo luminescence, 24 h; inhibition, % at 10 µM; 1.4% of 330,000 active;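 active means inhibition of 40% or more at the single tested concentration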;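 further: wild-type TIM10 isogenic control strain grown at permissive 25 °C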
tim10-1 inh: tim10-1 yeast growth inhibition; S. cerevisiae tim10-1 ts strain growth, BacTiter-Glo, 24 h; inhibition, % at 20 µM; 2.2% of 330,000 active; AID 463190;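 active means inhibition of at least 40%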;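 further: mutant grown at 25 °C; 0% = DMSO wells with yeast and 100% = wells holding no yeast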
An asterisk follows results filed as active. Only some compounds are listed: those with a hit (about 4.4% of all), similar ones and a draw of the others.

For COc1ccccc1CNC(=O)COC(=O)COc1ccccc1F the results were PfHsp90 yeast 2 8, Mot1-301 SUMO -5, tim23-1 inh 0, TIM10 inh 5 and tim10-1 inh -6.
For Cc1ccc(NC(=O)c2cc(N3C(=O)C=CC3=O)ccc2N2CCOCC2)cc1 the results were PfHsp90 yeast 2 106*.
For CC1CCN(S(=O)(=O)c2nnc(NC(=O)COc3ccccc3)s2)CC1 the results were PfHsp90 yeast 2 1, Mot1-301 SUMO 292*, tim23-1 inh 8, TIM10 inh 4 and tim10-1 inh 6.
For C=CC[N+]1(CC(=O)NCc2ccc(NC(C)=O)cc2)CCOCC1 the results were PfHsp90 yeast 2 -17, Mot1-301 SUMO 141, tim23-1 inh 2, TIM10 inh 3 and tim10-1 inh -11.
COc1ccc(NC(C)=O)cc1S(=O)(=O)N(C)Cc1c(C)nn(-c2ccccc2)c1C was read as Mot1-301 SUMO 8, tim23-1 inh 6, TIM10 inh -6 and tim10-1 inh 11.
`CCCOc1ccc(NC(=O)C2CC(=O)N3CCCN=C3S2)cc1` (centres undefined) gave Mot1-301 SUMO 48, tim23-1 inh 11, TIM10 inh 4 and tim10-1 inh 24.
Screening CN(CC(=O)Nc1ccc(F)c(F)c1F)C(=O)C1COc2ccccc2O1 (centres undefined) returned PfHsp90 yeast 2 -3, Mot1-301 SUMO 16, tim23-1 inh 0, TIM10 inh 8 and tim10-1 inh -9.
CC(=O)Oc1ccccc1C(=O)C=Cc1cccc([N+](=O)[O-])c1 was read as PfHsp90 yeast 2 106*.
Screening CC(C)(C)OC(=O)NCC1CCC(C(=O)NC[C@H](CC(=O)O)c2ccc(Cl)cc2)CC1 (some centres undefined) returned PfHsp90 yeast 2 -4, Mot1-301 SUMO 336*, tim23-1 inh 8, TIM10 inh -19 and tim10-1 inh 15.
CCOC(=O)/C(=N\Nc1cccc(C(F)(F)F)c1)N1CCOCC1 was read as PfHsp90 yeast 2 -19, Mot1-301 SUMO 266*, tim23-1 inh 13, TIM10 inh 12 and tim10-1 inh -49.
For O=C(Cc1ccc(NC(=O)C2CCCN(C(=O)C3CCC3)C2)cc1)Nc1cccc(C(=O)N2CCCCC2)c1 (centres undefined) the results were PfHsp90 yeast 2 -15.
Screening CCn1c(SCC(=O)N2CCc3ccccc32)nc2c(c1=O)SC(C)C2 (centres undefined) returned Mot1-301 SUMO 343*, tim23-1 inh -9, TIM10 inh -11 and tim10-1 inh 4.
`CC(C)(C)S(=O)(=O)N1C[C@@H]2CC/C=C\C/C(c3ccccc3)=C\2[C@H]1CCO` gave PfHsp90 yeast 2 -11.
COC(=O)c1nn(C)c(=O)[nH]c1=O was read as PfHsp90 yeast 2 -4.
For Cc1cccc(C(=O)N2CCc3cc(-c4nc(NC(=O)Cn5nnc6ccccc6c5=O)sc4C)ccc32)c1 the results were Mot1-301 SUMO 378*, tim23-1 inh 11, TIM10 inh 6 and tim10-1 inh 32.
`O=C(O)CC/C(=N\Nc1ccc([N+](=O)[O-])cc1)c1ccccc1` gave PfHsp90 yeast 2 40, Mot1-301 SUMO 367*, tim23-1 inh 7, TIM10 inh 37 and tim10-1 inh -11.
Screening O=c1c(Br)ccc(Br)cc1Br returned PfHsp90 yeast 2 120*.
For O=C(C1CC(c2ccc(F)cc2)=NO1)N1CCN(Cc2ccccc2)CC1 (centres undefined) the results were PfHsp90 yeast 2 24, Mot1-301 SUMO 318*, tim23-1 inh 7, TIM10 inh -23 and tim10-1 inh -7.
CCN1CCN(C(=O)/C=C/c2ccc(C)o2)CC1 was read as PfHsp90 yeast 2 9, Mot1-301 SUMO 7, tim23-1 inh -3, TIM10 inh 4 and tim10-1 inh -2.
`CCOC(=O)CN(C)C(=O)CCc1nnc(-c2ccsc2)o1` gave PfHsp90 yeast 2 -11, Mot1-301 SUMO 611*, tim23-1 inh -6, TIM10 inh -8 and tim10-1 inh 1.
Screening CC(=O)COc1ccc2c3c(c(=O)oc2c1)CCCC3 returned PfHsp90 yeast 2 -12, Mot1-301 SUMO 0, tim23-1 inh 21, TIM10 inh 8 and tim10-1 inh 13.
`COc1ccc(OC)c(S(=O)(=O)CC(=O)c2cc3ccc(OC)cc3oc2=O)c1` gave PfHsp90 yeast 2 -35, Mot1-301 SUMO 3, tim23-1 inh 38, TIM10 inh 9 and tim10-1 inh 30.
`CCOc1ccc(NS(=O)(=O)c2cc(C(=O)N3CC(C)OC(C)C3)ccc2C)cc1` (centres undefined) gave PfHsp90 yeast 2 -2, Mot1-301 SUMO 9, tim23-1 inh 5, TIM10 inh 14 and tim10-1 inh -2.
Screening Cc1ccc(NC(=O)c2cccc(N3C(=O)C4C5CCC(C5)C4C3=O)c2)c(C)c1 (centres undefined) returned PfHsp90 yeast 2 -12, Mot1-301 SUMO active, tim23-1 inh 17, TIM10 inh 13 and tim10-1 inh 21.
`Cc1ccc(NC(=O)COC(=O)CC2CC3CCC2C3)cc1S(=O)(=O)N1CCOCC1` (centres undefined) gave PfHsp90 yeast 2 -3, Mot1-301 SUMO -15, tim23-1 inh 6, TIM10 inh 9 and tim10-1 inh -44.
`CC(C)C(=O)NC(c1ccc(Cl)cc1Cl)c1ccc2cccnc2c1O` (centres undefined) gave PfHsp90 yeast 2 113*, Mot1-301 SUMO -8, tim23-1 inh 45, TIM10 inh -3 and tim10-1 inh -36.
For CC(C)NC(=O)Nc1ccc2c(c1)C(=O)N([C@H](C)CO)C[C@H](C)[C@@H](CN(C)C(=O)NC(C)C)O2 the results were PfHsp90 yeast 2 -5.
`CCN(CC)C(=O)c1ccc(CS(=O)(=O)Cc2ccccc2)cc1` gave PfHsp90 yeast 2 0, Mot1-301 SUMO 1, tim23-1 inh 4, TIM10 inh -3 and tim10-1 inh -13.
`O=C(COc1ccc2c(c1)oc(=O)c1ccccc12)NCC1CCC(C(=O)O)CC1` (centres undefined) gave PfHsp90 yeast 2 7, Mot1-301 SUMO 620*, tim23-1 inh -10, TIM10 inh 2 and tim10-1 inh -9.
Screening Oc1ccc(C=NN=C2c3ccccc3-c3ccccc32)c(O)c1 returned PfHsp90 yeast 2 137*.
`Cc1sc(NC(=O)c2ccco2)c(C(c2cccnc2)N2CCC(C)CC2)c1C` (centres undefined) gave PfHsp90 yeast 2 92*, Mot1-301 SUMO -14, tim23-1 inh 40, TIM10 inh 39 and tim10-1 inh 37.
`CC(C)(C)c1cc(CCC(=O)NCC2CCCO2)cc(C(C)(C)C)c1O` (centres undefined) gave PfHsp90 yeast 2 -6, Mot1-301 SUMO 298*, tim23-1 inh 19, TIM10 inh 5 and tim10-1 inh 6.
